# Inconclusive results are not listed. Calls of active or inactive are those of the source. Calls come from the whole dose curve; as a rule, active = well fitted curve in the direction sought with a large enough effect in the repeat runs; inconclusive = weak or mixed curves; inactive = no such curve, though single readings can be large; an effect the other way counts as inactive or inconclusive.
# Test system: not listed separately
# Experiment: Caspase-3/7 induction in CHO-K1 cells by small molecules, qHTS assay (AID 1346980); note: nearly all actives have a fitted effect of over 15% in size
# Settings: CHO-K1 caspase-3/7 induction, Caspase-Glo luminescence, 17 h; series mostly up to 92.4 µM; caspase-3/7 activation: at the top concentration
# Summary of the method: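 Luminescent Caspase-Glo 3/7 read (30min, room temperature) quantified apoptosis induction. Cells were wild-type CHO-K1, treated with compound for 17hr at 37 C and 5% CO2.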
# % is set by controls: 0 for no effect and ±100 for the full control effect.
row,SMILES,caspase-3/7 activation
1,COCC(=O)N(c1c(C)cccc1C)N1CCOC1=O,1.04% (inactive)
2,CCCCOC(=O)[C@@H](C)Oc1ccc(Oc2ccc(C#N)cc2F)cc1,0.362% (inactive)
3,OCCBr,1.68% (inactive)
4,O=NN1CCCCC1,0.0364% (inactive)
5,CNC(=O)Oc1ccccc1C1OCCO1,0.329% (inactive)
6,Cc1nnc2n1-c1sc(CCC(=O)N3CCOCC3)cc1C(c1ccccc1Cl)=NC2,0.62% [at 42.5 µM] (inactive)
7,OC(Cn1cncn1)(c1ccc(F)cc1)c1ccccc1F (configuration not stated),0.689% (inactive)
8,CC(C(=O)c1ccccc1)N(C)C (configuration not stated),-0.198% [at 42.5 µM] (inactive)
9,O=[N+]([O-])c1cccc2cccnc12,0.637% (inactive)
10,CC1=NNC(=O)N(/N=C/c2cccnc2)C1,-1.21% (inactive)
11,C[C@]12CC[C@H]3[C@@H](CC=C4C[C@@H](O)CC[C@@]43C)[C@@H]1CC[C@@H]2O,0.679% [at 42.5 µM] (inactive)
12,O=[N+]([O-])c1cc(Cl)c(Cl)c(Cl)c1,-0.1% (inactive)
13,C[C@]1(O)CC[C@H]2[C@@H]3CCC4=CC(=O)CC[C@]4(C)[C@@]3(F)[C@@H](O)C[C@@]21C,-1.51% (inactive)
14,c1ccc(N2CCNCC2)cc1,-1.47% [at 42.5 µM] (inactive)
15,O=C1c2ccccc2C(=O)c2ccccc21,2.01% [at 19 µM] (inactive)
16,ClC(Cl)Br,-0.937% (inactive)
17,OCCSCSCCO,-0.54% (inactive)
18,CCC(C)(C)c1cc(-n2nc3ccccc3n2)c(O)c(C(C)(C)CC)c1,0.181% (inactive)
19,CCCCc1ccc(O)cc1,2.95% (inactive)

row,SMILES,caspase-3/7 activation
1,O=C1CN2CCOC2(c2ccccc2Cl)c2cc(Cl)ccc2N1 (configuration not stated),0.0118% [at 42.5 µM] (inactive)
2,CC(=O)CCc1ccc2c(c1)OCO2,-1.38% (inactive)
3,O=C(O)c1cccc(Cl)c1,-3.21% (inactive)
4,c1cc[c]([Hg][c]2ccccc2)cc1,-5.18% (inactive)
5,[Cl][Sn]([Cl])([Cl])[Cl],0.247% (inactive)
6,CCCSC(=O)Cl,0.153% (inactive)
7,CNC(=O)O/N=C(\C)SC,-0.691% (inactive)
8,Cc1nc(N)nc(N)n1,-0.495% (inactive)
9,CC(COc1ccc(Oc2ccccc2)cc1)Oc1ccccn1 (configuration not stated),-0.349% (inactive)
10,ClCC(Cl)Cl,0.322% (inactive)
11,CC(Oc1ccc(Oc2ncc(C(F)(F)F)cc2Cl)cc1)C(=O)O (configuration not stated),0.138% (inactive)
12,N#CCBr,-0.648% (inactive)
13,CS(=O)(=O)c1cc(C(F)(F)F)ccc1C(=O)c1cnoc1C1CC1,1.77% (inactive)
14,CSc1nc(N=[N+]=[N-])nc(NC(C)C)n1,1.14% (inactive)
15,CCc1cc2c(s1)-n1c(C)nnc1CN=C2c1ccccc1Cl,1.34% [at 42.5 µM] (inactive)
16,CCCCOC(=O)c1ccccc1N,3.9% (inactive)
17,O=[N+]([O-])c1ccc2c3c(cccc13)CC2,1.14% (inactive)
18,CC(Cl)(Cl)[N+](=O)[O-],0.354% (inactive)

# Test system: not listed separately
# Experiment: Caspase-3/7 induction in HepG2 cells by small molecules, qHTS cell viability counter screen (AID 1346981); note: nearly all actives have a fitted effect of over 30% in size
# Settings: CellTiter-Fluor fluorescence, 17 h; series mostly up to 92.4 µM; activity change, negative = cytotoxicity: at the top concentration
# Summary of the method: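 Cell viability is measured as a cytotoxicity counter screen alongside the Caspase-Glo 3/7 readout in identical wells. Wild-type HepG2 cells are treated with test compounds for 16 hr at 37 C before CellTiter-Fluor addition and a 1-hr incubation.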
row,SMILES,"activity change, negative = cytotoxicity"
1,COCC(=O)N(c1c(C)cccc1C)N1CCOC1=O,4.06% (inactive)
2,CCCCOC(=O)[C@@H](C)Oc1ccc(Oc2ccc(C#N)cc2F)cc1,1.04% (inactive)
3,OCCBr,0.0202% (inactive)
4,O=NN1CCCCC1,-0.273% (inactive)
5,CNC(=O)Oc1ccccc1C1OCCO1,5.74% (inactive)
6,Cc1nnc2n1-c1sc(CCC(=O)N3CCOCC3)cc1C(c1ccccc1Cl)=NC2,0.43% [at 42.5 µM] (inactive)
7,OC(Cn1cncn1)(c1ccc(F)cc1)c1ccccc1F (configuration not stated),1.11% (inactive)
8,CC(C(=O)c1ccccc1)N(C)C (configuration not stated),3.97% [at 42.5 µM] (inactive)
9,O=[N+]([O-])c1cccc2cccnc12,-3.02% (inactive)
10,CC1=NNC(=O)N(/N=C/c2cccnc2)C1,5.46% (inactive)
11,C[C@]12CC[C@H]3[C@@H](CC=C4C[C@@H](O)CC[C@@]43C)[C@@H]1CC[C@@H]2O,8.14% [at 42.5 µM] (inactive)
12,O=[N+]([O-])c1cc(Cl)c(Cl)c(Cl)c1,-11.2% (inactive)
13,C[C@]1(O)CC[C@H]2[C@@H]3CCC4=CC(=O)CC[C@]4(C)[C@@]3(F)[C@@H](O)C[C@@]21C,3.11% (inactive)
14,c1ccc(N2CCNCC2)cc1,0.546% [at 42.5 µM] (inactive)
15,O=C1c2ccccc2C(=O)c2ccccc21,8.77% [at 19 µM] (inactive)
16,ClC(Cl)Br,1.56% (inactive)
17,OCCSCSCCO,-1.14% (inactive)
18,CCC(C)(C)c1cc(-n2nc3ccccc3n2)c(O)c(C(C)(C)CC)c1,2.84% (inactive)
19,CCCCc1ccc(O)cc1,4.84% (inactive)

row,SMILES,"activity change, negative = cytotoxicity"
1,O=C1CN2CCOC2(c2ccccc2Cl)c2cc(Cl)ccc2N1 (configuration not stated),0.185% [at 42.5 µM] (inactive)
2,CC(=O)CCc1ccc2c(c1)OCO2,4.24% (inactive)
3,O=C(O)c1cccc(Cl)c1,7.27% (inactive)
4,c1cc[c]([Hg][c]2ccccc2)cc1,-0.0644% (inactive)
5,[Cl][Sn]([Cl])([Cl])[Cl],11.1% (inactive)
6,CCCSC(=O)Cl,0.857% (inactive)
7,CNC(=O)O/N=C(\C)SC,0.246% (inactive)
8,Cc1nc(N)nc(N)n1,-0.642% (inactive)
9,CC(COc1ccc(Oc2ccccc2)cc1)Oc1ccccn1 (configuration not stated),0.0521% (inactive)
10,ClCC(Cl)Cl,-0.926% (inactive)
11,CC(Oc1ccc(Oc2ncc(C(F)(F)F)cc2Cl)cc1)C(=O)O (configuration not stated),-3.13% (inactive)
12,N#CCBr,-4% (inactive)
13,CS(=O)(=O)c1cc(C(F)(F)F)ccc1C(=O)c1cnoc1C1CC1,2.9% (inactive)
14,CSc1nc(N=[N+]=[N-])nc(NC(C)C)n1,8.54% (inactive)
15,CCc1cc2c(s1)-n1c(C)nnc1CN=C2c1ccccc1Cl,-1.42% [at 42.5 µM] (inactive)
16,CCCCOC(=O)c1ccccc1N,-2.76% (inactive)
17,O=[N+]([O-])c1ccc2c3c(cccc13)CC2,-4.66% (inactive)
18,CC(Cl)(Cl)[N+](=O)[O-],-4.22% (inactive)

# Target: Nuclear receptor subfamily 1 group I member 2 (Homo sapiens) (UniProt O75469)
# Sequence (O75469 whole entry, looked up): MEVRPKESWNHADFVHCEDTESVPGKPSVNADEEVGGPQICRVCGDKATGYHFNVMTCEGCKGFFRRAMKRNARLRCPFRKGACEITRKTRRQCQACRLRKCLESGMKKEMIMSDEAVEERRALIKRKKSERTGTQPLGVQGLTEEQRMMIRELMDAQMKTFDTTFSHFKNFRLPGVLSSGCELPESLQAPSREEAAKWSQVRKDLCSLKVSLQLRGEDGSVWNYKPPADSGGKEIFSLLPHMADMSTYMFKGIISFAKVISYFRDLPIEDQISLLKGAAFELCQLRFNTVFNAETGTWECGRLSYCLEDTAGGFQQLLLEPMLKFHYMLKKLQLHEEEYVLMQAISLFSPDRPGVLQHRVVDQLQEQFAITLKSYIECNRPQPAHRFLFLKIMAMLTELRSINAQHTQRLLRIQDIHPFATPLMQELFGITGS
# Experiment: Human pregnane X receptor (PXR) small molecule agonists, qHTS assay (AID 1346982); note: nearly all actives have a fitted effect of over 35% in size; note: potency is the fitted concentration of half-maximal effect
# Settings: PXR-Luc HepG2, CYP3A4 luciferase reporter, 24 h; series mostly up to 92.4 µM; activation: at the top concentration
# Summary of the method: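 Cells: HepG2 stably carrying PXR-Luc. Medium held 5% charcoal-stripped FBS. Compounds in DMSO added after 5 hr plating, incubated 24 hr, then luminescence quantified with ONE-Glo.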
SMILES,activation,Potency
COCC(=O)N(c1c(C)cccc1C)N1CCOC1=O,15.2% (inactive),–
CCCCOC(=O)[C@@H](C)Oc1ccc(Oc2ccc(C#N)cc2F)cc1,-9.99% (inactive),–
OCCBr,15.8% (inactive),–
O=NN1CCCCC1,24.5% (inactive),–
CNC(=O)Oc1ccccc1C1OCCO1,-0.0144% (inactive),–
Cc1nnc2n1-c1sc(CCC(=O)N3CCOCC3)cc1C(c1ccccc1Cl)=NC2,19.9% [at 42.5 µM] (inactive),–
OC(Cn1cncn1)(c1ccc(F)cc1)c1ccccc1F (configuration not stated),13% (inactive),–
CC(C(=O)c1ccccc1)N(C)C (configuration not stated),24.3% [at 42.5 µM] (inactive),–
O=[N+]([O-])c1cccc2cccnc12,–,35.3 µM (active)
CC1=NNC(=O)N(/N=C/c2cccnc2)C1,-1.78% (inactive),–
O=[N+]([O-])c1cc(Cl)c(Cl)c(Cl)c1,17% (inactive),–
C[C@]1(O)CC[C@H]2[C@@H]3CCC4=CC(=O)CC[C@]4(C)[C@@]3(F)[C@@H](O)C[C@@]21C,–,48.9 µM (active)
c1ccc(N2CCNCC2)cc1,-5.74% [at 42.5 µM] (inactive),–
ClC(Cl)Br,-0.954% (inactive),–
OCCSCSCCO,8.41% (inactive),–
CCC(C)(C)c1cc(-n2nc3ccccc3n2)c(O)c(C(C)(C)CC)c1,–,69.6 µM (active)
CCCCc1ccc(O)cc1,-8.62% (inactive),–

SMILES,activation,Potency
CC(=O)CCc1ccc2c(c1)OCO2,31.8% (inactive),–
O=C(O)c1cccc(Cl)c1,2.47% (inactive),–
c1cc[c]([Hg][c]2ccccc2)cc1,–,10.9 µM (active)
[Cl][Sn]([Cl])([Cl])[Cl],1.76% (inactive),–
CCCSC(=O)Cl,2.98% (inactive),–
CNC(=O)O/N=C(\C)SC,-5.24% (inactive),–
Cc1nc(N)nc(N)n1,5.23% (inactive),–
CC(COc1ccc(Oc2ccccc2)cc1)Oc1ccccn1 (configuration not stated),–,17.2 µM (active)
ClCC(Cl)Cl,4.32% (inactive),–
CC(Oc1ccc(Oc2ncc(C(F)(F)F)cc2Cl)cc1)C(=O)O (configuration not stated),23.9% (inactive),–
N#CCBr,15.1% (inactive),–
CS(=O)(=O)c1cc(C(F)(F)F)ccc1C(=O)c1cnoc1C1CC1,-2.96% (inactive),–
CSc1nc(N=[N+]=[N-])nc(NC(C)C)n1,–,61.1 µM (active)
CCCCOC(=O)c1ccccc1N,13% (inactive),–
O=[N+]([O-])c1ccc2c3c(cccc13)CC2,–,54.5 µM (active)
CC(Cl)(Cl)[N+](=O)[O-],2.16% (inactive),–

# Reference: PubChem BioAssay (Tox21)
